The panel holds about 83,000 compounds, 20% with a hit somewhere; the sample as a whole holds those more often.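 Negative percent growth values reflect cell death: -40 means 40% of the cells present at the start died, and -100 means all died.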 A number with no mark means an inactive call. Activity calls are given as the source filed them. Rule for the calls: active = growth percent below 10; inactive = the rest.

The results in this text go back to PubChem BioAssay (NCI).

What all share (assay): NCI-60 one-dose screen, 48 h (100 = growth as untreated, 0 = no growth, -100 = all killed)
The subject of assay [1] is T-47D breast. The following applies: 10 µM.
In assay [2] the test system is BT-549 breast. The following applies: 10 µM unless noted.
Assay [3] relates to MDA-MB-435 melanoma. The following applies: 10 µM unless noted.
For assay [4], the system named is SW-620 colon. The following applies: 10 µM unless noted.
The subject of assay [5] is MCF7 breast. The settings on record: 10 µM unless noted.
The subject of assay [6] is HCT-116 colon. The following applies: 10 µM unless noted.
In assay [7] the test system is HCC-2998 colon. The settings on record: 10 µM unless noted.
For assay [8], the system named is KM12 colon. The settings on record: 10 µM unless noted.

For the compound `O=C1c2c(c3c4cc(Br)ccc4[nH]c3c3ccc4ccccc4c23)C(=O)N1O`, the growth in assay [1] is 69.3%; in assay [2], 93.4%; in assay [3] it was 94.6%; in assay [4], 68.8%; in assay [5], 43.3%; in assay [6], 83.6%. Further, the growth in assay [7] is 95.1%; in assay [8], 87.5%.

Consider `O=C(NCc1ccco1)C1CCN(S(=O)(=O)c2ccc(Cl)cc2)CC1`, for which the growth in assay [1] is 78%; in assay [2] it was 84.4%; in assay [3], -9% (active); in assay [4], 38.5%; in assay [5] it was 64.7%; in assay [6], 70.4%. In addition, the growth in assay [7] is 80.3%; in assay [8] it was 37.6%.

For the compound `O=c1[nH]c(-c2ccncc2)nc2sc3c(c12)CCCCCC3`, the growth in assay [1] is 24.6%; in assay [2] it was 98.9%; in assay [3], 77.7%; in assay [4], 72.2%; in assay [5], 77.4%; in assay [6], 46.6%. In addition, the results for the growth in assay [7] and in assay [8] were 101% and 84.4%, respectively.

For `COc1cccc2c(=O)c3c(sc12)c(NCCN(C)C)nc1ccccc13`, the growth is 61.3% in assay [1]; 61.3% in assay [2]; -87.1% (active) in assay [3]; -69.5% (active) in assay [4]; 0.0828% (active) in assay [5]; 11% in assay [6]. Further, the growth in assay [7] is 12.2%; in assay [8], -76.7% (active).

For `Cc1nc2cc(Nc3nc(Nc4ccc(F)cc4)nc(N4CCCC4)n3)ccc2n1Cc1ccccc1`, the growth in assay [1] was -31.3% (active); in assay [2] it was -14% (active); in assay [3], -74.2% (active); in assay [4], -53.8% (active); in assay [5] it was 3.05% (active); in assay [6] it was -79.3% (active). Besides, the values for the growth in assay [7] and in assay [8] were -59.2% (active) and -73.4% (active), respectively.

Turning to `O=C(c1ccc2ncc(-c3nc(NC4CC4)ncc3F)n2c1)N1CCOCC1`, the growth in assay [1] is 32.2%; in assay [2], 52.4%; in assay [3], 32%; in assay [4], 10.2%; in assay [5], 5.99% (active); in assay [6], 0.221% (active). The growth in assay [7] was 71.3%; in assay [8], 2.99% (active).

Regarding `C=CC(=O)N1CC2(CCC(n3nc(-c4ccc(Oc5ccccc5)cc4)c4c(N)ncnc43)CC2)C1`, the growth in assay [1] was 14.6%; in assay [2], -69.3% (active); in assay [3], -81.1% (active); in assay [4], 0.371% (active); in assay [5], 1.86% (active); in assay [6], -82.7% (active). The values for the growth in assay [7] and in assay [8] were -77.8% (active) and -29.1% (active), respectively.

With `CC1=CN2C(=NC3=C(CCCC/C3=C\c3ccccc3)C2c2ccccc2)S1` (centres undefined), the growth in assay [1] is 91%; in assay [2], 108%; in assay [3], 99.6%; in assay [4], 103%; in assay [5], 94.6%; in assay [6] it was 97.6%. Moreover, the growth in assay [7] is 103%; in assay [8], 100%.

Regarding `COc1ccc(-c2nc3sccn3c2/C=C/C(=O)c2cc(OC)c(OC)c(OC)c2)cc1OC`, the growth was 4.81% (active) in assay [1]; 0.662% (active) in assay [2]; -30.5% (active) in assay [3]; 10.2% in assay [4]; 4.93% (active) in assay [5]; 7.36% (active) in assay [6]. Further, the growth in assay [7] is 40.3%; in assay [8], -15.2% (active).

Turning to `COc1cc(/C=C/c2cc(/C=C/c3ccc(O)c(OC)c3)n(-c3ccccc3)n2)ccc1O`, the growth in assay [1] was -23.9% (active); in assay [2], -47.2% (active); in assay [3], -67.3% (active); in assay [4] it was -22.7% (active); in assay [5], -5.71% (active); in assay [6], -5.83% (active). Also, the growth is 5.82% (active) in assay [7] and -28% (active) in assay [8].

Consider `NC(=O)c1cccc(-n2ccc3cc(NC(=O)Nc4ccc(Cl)c(Cl)c4)ccc32)n1`, for which the growth in assay [1] is 49.3%; in assay [2], 65.8%; in assay [3] it was 61%; in assay [4] it was 94.2%; in assay [5] it was 57.7%; in assay [6], 71.9%. In addition, the figures for the growth in assay [7] and in assay [8] were 97.7% and 55.5%, respectively.

For `COC(=O)c1c2c(c(C)[n+]([O-])c1C)C(=O)C=C(NCc1ccc(Cl)cc1)C2=O`, the growth in assay [1] is -33.8% (active); in assay [2], -23.8% (active); in assay [3], -96.1% (active); in assay [4], -17.3% (active); in assay [5], -63.2% (active); in assay [6], -19.9% (active). The growth in assay [7] is -34.6% (active); in assay [8], -4.32% (active).

In the case of `Cc1ccc(S(=O)(=O)N2C/C(=C\c3cc(F)cc(F)c3)C(=O)/C(=C/c3cc(F)cc(F)c3)C2)cc1`, the growth in assay [1] was -0.238% (active); in assay [2], -16.9% (active); in assay [3], -76.6% (active); in assay [4] it was -47% (active); in assay [5], -75.4% (active); in assay [6], -93.9% (active). In addition, the growth was -82.6% (active) in assay [7] and -30.6% (active) in assay [8].

`COc1ccc(-c2c3c(N)c4c(nc3nc3c2c(C)nn3-c2ccccc2)CCCC4)cc1`: the growth was 84% in assay [1]; 106% in assay [2]; 77.5% in assay [3]; 68.2% in assay [4]; 58.5% in assay [5]; 31.8% in assay [6]. Besides, the growth in assay [7] was 100%; in assay [8], 89.6%.

In the case of `C[C@@H](Oc1cc(-c2cnn(C3CC4(CNC4)C3)c2)cnc1N)c1c(Cl)ccc(F)c1Cl`, the growth was 43.3% in assay [1]; 80.3% in assay [2]; 41% in assay [3]; 23.8% in assay [4]; 9.06% (active) in assay [5]; 16.7% in assay [6]. The figures for the growth in assay [7] and in assay [8] were 57.1% and -18.5% (active), respectively.

`C1CCC([PH+](C2CCCCC2)C2CCCCC2[PH+](C2CCCCC2)C2CCCCC2)CC1.O=C(C1[CH-]CCCC1)C1CCCC[N-]1.[Au]` (centres undefined): the growth in assay [1] is 10.3%.

In the case of `COc1cc(/C=C2\C(=O)Nc3ccccc32)cc(OC)c1O`, the growth in assay [1] was 49.6%; in assay [2] it was 74.8%; in assay [3], -25.3% (active); in assay [4], 31.5%; in assay [5] it was 30.8%; in assay [6] it was 46.4%. Besides, the growth was 78.8% in assay [7] and 32.2% in assay [8].
